This test concerns VDR:RXRa (NR concentration 270 nM, RXRa partner concentration 90 nM). In words: PBM binding z-score (relative to random genomic background probes); higher = stronger binding; sequences stand for … in GC…GCGATTGACAGCGTAGAATGAAGG
The procedure:
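Protein-binding microarray (Agilent 4x180K custom design, double-stranded 60-nt probes: 5' GC cap, 34-nt variable region, 24-nt constant primer region; full probe sequence given). Purified or IVT nuclear receptor:RXRα heterodimers (3:1 NR:RXRα, mostly 270:90 nM) or homodimers were incubated for 1 h in PBS with 2% milk and no ligand, then detected with Alexa488 antibodies. Fluorescence from o1-orientation probes (~5 replicates averaged) was converted to z-scores against 500 random hg19 background probes. Variable regions are seed direct-repeat (DR0–DR5) sites, all their single-nucleotide variants and half-site ablations.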
Take TAGCCTAGGTCAAATCGGGCCAGTATACGCTATA: the PBM binding z-score was 2.7.
Sequence ACTATTAGTTGACTCAGGGCAACCGATACGACGC had a PBM binding z-score of 0.825.
CCGACTCGGGCAGAAAGGTTACCATACCATCCGG returned a PBM binding z-score of 0.699.
As for GATACAGGGTCAAGGCTAGAGTACGCGTATTGAT, the figure is 4.6.
As for TCTAGTTGGTCAAAGGTCAGACACTCGAAATGCG, the figure is 4.09; as for TTTAGTTGGTCACGGAGGTCACACACGACGGGTA, 6.05; as for CCTATTAGTTGACCATAAGGGGAACCGAAGCTCG, 0.632.
On to TTACCAAGGTGAAAGGTAGTTGATGCACGCCTTG, for which the PBM binding z-score worked out at 0.524.
As for ATCGAAAGGTCGAGGGGAGTATAGAGAAAGGGAA, the PBM binding z-score is 2.67.
CCTTGCAGGCCAATCTGGGTCACTCAAGGCTTGA registered a PBM binding z-score of 0.663.
As for TAGCCTAGGTCATTGGGCCAGGATAGTACGCATC, the figure is 1.85; as for ATATGTAGGTTACATCCGGGTCAGTCAGGCTATG, 2.62; as for CCTTACGGGTCAAGGATATAGCACGGGTGGTACG, 2.65.
As for TAGCCTAGGTCATGCGGGCCAGTAGAGTGTCGGC, the figure is 2.95; as for ATCTCTAGGTAAAGATAGTCCAGTGAATGCAAAT, -0.0135.
To CCGACTGGGGCAAAGGTTCCCATACTCAGTACGA belongs -0.179; to CCTACTGGGCCAAAAAGGTCAATGATGCCGATAA, 4.18.
TCTTGTCGATCAAAGGTTAAGAAAGCCGAAGCCT came in with a PBM binding z-score of 1.27.
Take GCTTGTAGATCAAGTTTAAGAAAGACTAAGCTAA: the PBM binding z-score is -0.096.
In the case of CCGACTGGAGCAAAGGTTACCATACTCAGTACGA, the PBM binding z-score came out at 1.17.
To ATCGAAAAGTCGACGAGGTGAGTATACACCGTTT belongs 0.461.
To GGTTGTAGATCAAGGTTAAGAAAGACTAAGCTAA belongs 0.833; to CCTGCTAGGTCAATGGGCAGCTAAAGCAGCTCGC, 0.356.
As to CCTAGTTGGGCAAGGTCACACACGCTATAGGTAC, the PBM binding z-score came to 3.84.
The sequence ATCTCAAGGTAACCAAGTTCAGTGAATGCCGAAC displayed a PBM binding z-score of 5.03.
CCAGACAGGTGAAGGGTAACTCAGTCTGGTACGC: the PBM binding z-score is -0.111.
In turn, GCTCGTAGGACAAGGTCAGAGCTTTGTCCGTAGA came in with a PBM binding z-score of 1.4.
TCTTGTAGATCGAGCAGGTTAAGAAAGCCTGAGT had a PBM binding z-score of -0.0222.
As for CGTCCAAGGTCATAGGAGGACAGTGAAGACAGAT, the figure is 5.21; as for TCAGACAGCTGAAGGTAACTCAGGTACGCAGTCG, 0.484.
As for TAGTCTAGGTCATTCAGGGGCCAGTATAGAAAGC, the figure is 3.15; as for GCTAGCAGGCCATTTGGGTCGCTCAATGACGGGC, -0.563; as for ACTAGTTGGTCAGCTGAGGTCACAGACAATTCGG, 4.25.
To CCGACTGGGACAAGGTTACCATAACGCACAGCCA belongs 0.2; to TCTGCTAGGTCAGTTCGTCAGCTAACGAGCTGCC, 0.144.
In turn, ACTAGTTGGTCAGCTGAGGTGACACACAATTCGG showed a PBM binding z-score of 0.731.
GCTTGTAGATCAAGGTTCAGAAAGACTAAGCTAA displayed a PBM binding z-score of 0.919.
As for CGTCAAGGTTCAAGGTAACGTAACAGAAAGCAGC, the figure is 3.05.
As for CCTTACGGATCAAGGTTATAGCACGGGTGGTACG, the figure is 0.474.
In turn, GCTAGTTGGTCAGTAAAAGGTCGCACACCGGTCG displayed a PBM binding z-score of 1.39.

These data come from the supplement of paper PMC6555819.
